According to the OligoGym collection:

molecular target: LCN1; assay: pooled miR-30 sensor sort-seq; sequence = guide strand; settings: shRNA
Further: reference of the scale not given here.

Row | Sequence | sensor-assay potency score (higher = more potent)
1 | TGGTCCTTCACGTGCGACCTGA | -1.44
2 | TCCTGAATCTCCTCGTCTGAGG | -2.03
3 | ATTCATCTCAGGGAACTCCCTG | -0.0672
4 | TCTCCGTGCTGAGTCCGCGGGC | -0.925
5 | TTGTTCTTGGGGTCTCTGCCCA | -0.515
6 | TGTTCTTGGGGTCTCTGCCCAC | -1.02
7 | ATCCTGAATCTCCTCGTCTGAG | -1.24

molecular target: LECT2; assay: as above; settings: shRNA

Row | Sequence | sensor-assay potency score (higher = more potent)
8 | TAATGTAGAACATTTTGACACA | -0.673
9 | TTTGAGCAGAGTACTGTCCACA | -0.808
10 | TCTCATTGGAAGACTTGCCAGC | -0.403
11 | ATTGATAGCATTCTTGTTTTGA | -0.317
12 | ATTATTGATAGCATTCTTGTTT | -0.52
13 | TTCCAGATATTCGAACACCATT | -1.45
14 | TATTCGAACACCATTATTGATA | -1.28
15 | ATGTAGAACATTTTGACACAAA | -1.54
16 | TTATTGATAGCATTCTTGTTTT | -1.1
17 | TATGCCAGGATAAACTTTCTGC | -0.251
18 | TTGACACAAAAACCTCTTCCAG | -1.04
19 | TTGTATGCCAGGATAAACTTTC | -0.895

molecular target: LEFTY1; assay: as above; settings: shRNA

Row | Sequence | sensor-assay potency score (higher = more potent)
20 | TTACAAAGTCTTTATTATCTGG | -0.428
21 | TAGTCCCCAAGGTCCAGGGTGT | -1.02
22 | TGACCAGCTCCTCCATGTCGGC | -1.7
23 | TCATAAGCCAGGAAGCCCGGGG | -0.504
24 | TTAGGTGAGGTAACTTGTCAGA | -0.87
25 | TTTGAGCTGCAGCTGCCGCAGC | -0.825
26 | TCCAACGCCAGGAACCTGCCGG | -1.04
27 | TTCTCGGCCCACTTCATCCCCT | -1.23
28 | TAAACAATGACACATTGGGCTT | -1
29 | TCCATAGTCCCCAAGGTCCAGG | -1.98
30 | TCTTTGAGCTGCAGCTGCCGCA | -1.36
31 | TATCTCCACATGTAAGTGCTTA | -0.789

molecular target: LEKR1; assay: as above; settings: shRNA

Row | Sequence | sensor-assay potency score (higher = more potent)
32 | TTGCTCTTCAAATTCAACCAAG | -1.09
33 | TATACTTTTGGATTACATCTTG | -0.0779
34 | TTCTCTACGCACTGTCTCCTGA | -0.0391
35 | TTAGATCTCTTGTAGCGCCTGT | 0.858
36 | TTCTGCTTCAATCTTCTCCTTC | 0.505
37 | TTGCTTTTCTTTCACAGTCAGC | -1.35
38 | TTTCACAGTCAGCTCTTCCTGT | 0.514
39 | TTGCAATTTTGTTTCTTCCTTA | 0.537
40 | TTTAAGAGTGGTCACTTCCTGC | -0.157
